Seven compounds from PubChem BioAssay (NCI) can be followed below.

Among the test systems are SR leukemia; OVCAR-8 ovarian; OVCAR-5 ovarian; SK-OV-3 ovarian; IGROV1 ovarian; OVCAR-3 ovarian; HS 578T breast; NCI/ADR-RES ovarian; T-47D breast; BT-549 breast; SW-620 colon; MCF7 breast; HCT-116 colon; HCC-2998 colon; KM12 colon; RPMI-8226 leukemia; MDA-MB-435 melanoma; OVCAR-4 ovarian.
What all share (assay): NCI-60 one-dose screen, 48 h (100 = growth as untreated, 0 = no growth, -100 = all killed)
What all share (conditions): 10 µM unless noted

Structures are written as SMILES. The panel holds about 83,000 compounds, 20% with a hit somewhere; the sample as a whole holds those more often.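 The test compound was applied at a single concentration to cells in 96-well plates for 48 hours, and percent growth was recorded.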 Unmarked numbers belong to inactive results. Calls of active or inactive are those of the source. The calls were made as follows: active = growth percent below 10; inactive = the rest.

Consider `O=C1C=C(C(O)c2ccc(O)cc2)C(=O)c2ccccc21` (configuration not stated), for which the growth in the experiment on SR leukemia was 87.7%; with OVCAR-8 ovarian, 104%; in the experiment on OVCAR-5 ovarian, 99.7%; in the experiment on SK-OV-3 ovarian, 85.8%; with IGROV1 ovarian, 86.3%; with OVCAR-3 ovarian, 96.2%. Also, the growth is 120% with HS 578T breast; 105% with NCI/ADR-RES ovarian; 80.2% in the experiment on T-47D breast; 88.1% with BT-549 breast; 97.4% with SW-620 colon; 94.1% in the experiment with MCF7 breast. Besides, the growth was 96.1% in the experiment on HCT-116 colon, 97% in the experiment on HCC-2998 colon and 107% with KM12 colon.
Turning to `COc1ccc2c(c1)c(-c1nc(-c3c[nH]c4ncccc34)cs1)cn2C`, the growth in the experiment with RPMI-8226 leukemia was 44.3%; in the experiment on OVCAR-8 ovarian it was 80.8%; with OVCAR-5 ovarian it was 55%; in the experiment on IGROV1 ovarian it was 59.8%; in the experiment on OVCAR-3 ovarian, 103%; in the experiment on HS 578T breast, 77.2%. The growth in the experiment with T-47D breast was 41.4%; in the experiment with BT-549 breast, 72.8%; in the experiment on MDA-MB-435 melanoma, 69.6%; in the experiment on SW-620 colon, 83.3%; in the experiment on MCF7 breast, 14.9%; in the experiment on HCT-116 colon it was 56.7%. Besides, the growth in the experiment on HCC-2998 colon was 83.1%; in the experiment on KM12 colon it was 24%.
Take `Cn1cc(-c2csc(-c3cn(C(=O)OC(C)(C)C)c4ccccc34)n2)c2cccnc21`: the growth in the experiment on RPMI-8226 leukemia is 75.3%; in the experiment on OVCAR-8 ovarian, 76.3%; in the experiment on OVCAR-5 ovarian it was 104%; with SK-OV-3 ovarian, 74.9%; with IGROV1 ovarian, 59.8%; in the experiment on OVCAR-3 ovarian, 14.6%. Besides, the growth with HS 578T breast was 73.1%; in the experiment on NCI/ADR-RES ovarian, 29.3%; in the experiment on T-47D breast, 43.4%; in the experiment on BT-549 breast it was 60.3%; in the experiment with MDA-MB-435 melanoma, 11.4%; in the experiment on SW-620 colon, 36.1%. Besides, the growth in the experiment on MCF7 breast was 53.6%; in the experiment with HCT-116 colon, 56%; in the experiment with HCC-2998 colon it was 65.5%; in the experiment with KM12 colon it was 38.5%.
`C#CCC(C)(O)/C=C/C1=C(C)CCCC1(C)C` (configuration not stated): the growth was 107% in the experiment with SR leukemia; 101% in the experiment with OVCAR-8 ovarian; 88.7% in the experiment with OVCAR-5 ovarian; 107% with OVCAR-4 ovarian; 92.3% in the experiment on SK-OV-3 ovarian; 102% in the experiment on IGROV1 ovarian. Further, the growth with OVCAR-3 ovarian is 106%; in the experiment with HS 578T breast it was 108%; with NCI/ADR-RES ovarian, 99.8%; with T-47D breast, 83%; in the experiment with BT-549 breast, 87.6%; in the experiment on MDA-MB-435 melanoma, 103%. In addition, the growth in the experiment with SW-620 colon is 104%; in the experiment on MCF7 breast it was 97.6%; with HCT-116 colon, 82.6%; with HCC-2998 colon, 106%; in the experiment with KM12 colon it was 97.6%.
Consider `Cn1cc(-c2nc(-c3c[nH]c4ncccc34)cs2)c2cc(Br)ccc21`, for which the growth was 72.6% in the experiment on RPMI-8226 leukemia; 104% in the experiment with OVCAR-8 ovarian; 82.9% in the experiment on OVCAR-5 ovarian; 91.9% in the experiment with SK-OV-3 ovarian; 76% in the experiment on IGROV1 ovarian; 118% in the experiment on OVCAR-3 ovarian. The growth with HS 578T breast was 98%; in the experiment with NCI/ADR-RES ovarian it was 75%; in the experiment on T-47D breast it was 84%; in the experiment with BT-549 breast, 99.8%; in the experiment with MDA-MB-435 melanoma, 79.8%; in the experiment on SW-620 colon, 95.8%. Also, the growth in the experiment with MCF7 breast is 35.3%; in the experiment with HCT-116 colon, 64.4%; in the experiment with HCC-2998 colon it was 99.8%; in the experiment with KM12 colon it was 62.5%.
Consider `Cc1ccc(-c2ccc(/C=C(\C#N)c3nc(-c4ccco4)cs3)o2)cc1`, for which the growth is 89.8% in the experiment on SR leukemia; 99.8% in the experiment with OVCAR-8 ovarian; 77.5% with OVCAR-5 ovarian; 28.1% in the experiment on OVCAR-4 ovarian; 101% in the experiment with SK-OV-3 ovarian; 63.5% in the experiment on IGROV1 ovarian. In addition, the growth was 112% in the experiment on OVCAR-3 ovarian; 107% in the experiment with HS 578T breast; 103% in the experiment on NCI/ADR-RES ovarian; -22.8% (active) in the experiment on T-47D breast; 103% with BT-549 breast; 98.6% with MDA-MB-435 melanoma. Besides, the growth is 99.8% in the experiment on SW-620 colon; 14.5% with MCF7 breast; 98% with HCT-116 colon; 54.8% with HCC-2998 colon; 61.2% in the experiment with KM12 colon.
Regarding `COc1ccc(CCN2C(=O)C(C)(C)SC2=S)cc1OC`, the growth in the experiment with SR leukemia was 103%; in the experiment on OVCAR-8 ovarian, 102%; in the experiment with OVCAR-5 ovarian it was 104%; with OVCAR-4 ovarian, 96.6%; with SK-OV-3 ovarian, 108%; with IGROV1 ovarian it was 94.4%. Further, the growth in the experiment on OVCAR-3 ovarian is 107%; in the experiment on HS 578T breast it was 107%; in the experiment with NCI/ADR-RES ovarian, 100%; in the experiment on T-47D breast, 104%; in the experiment on BT-549 breast, 105%; in the experiment on MDA-MB-435 melanoma it was 99.2%. The growth is 103% in the experiment with SW-620 colon; 98.5% with MCF7 breast; 97.6% in the experiment on HCT-116 colon; 106% in the experiment on HCC-2998 colon; 101% with KM12 colon.
